Experimental data published in ChEMBL document CHEMBL3988442, “University of Dundee, Small-Polar-MMV Screening Library” (2021).
About 900 (1.7%) of roughly 53,000 compounds showed an effect of 50% or more. Many of the other results were omitted from the sample, so strong results are more common in it than they were.

tested on: Mycobacterium tuberculosis; assay: Cornell - Phenotypic assay to identify agents that inhibit growth of Mycobacterium tuberculosis; format: functional; set-up: scale not given: direction of the effect not stated beside the values; settings: 10 mM as filed; unlikely as a test dose

| Compound | Percent Effect [%] |
| --- | --- |
| CC(C)n1nccc1C(=O)N1CCC(c2nnsc2S(C)(=O)=O)CC1 | 12.35 |
| C=Cn1ncc(CN2CCc3nc(-c4ccncc4)nc(O)c3C2)c1C | 24.59 |
| Cc1cnn(CCNCc2csc(COc3ccccc3)n2)c1 | 79.25 |
| CC(C)NC(=O)C1(Cc2ccccc2-c2cncnc2)CCCNC1 (stereo unspecified) | -1.5 |
| COc1ncccc1CNC(=O)NC(C)Cn1cccn1 (stereo unspecified) | -6.466 |
| Cc1cccc(C)c1NC(=O)CC(CN1CCN(C)CC1)C(=O)O (stereo unspecified) | 68.43 |
| Cc1cc(C)c(C(=O)N(C)CCN(C)C(=O)OC(C)(C)C)[nH]1 | 68.36 |
| CC(O)c1cccc(Nc2nc(NCCO)c3ccccc3n2)c1 (stereo unspecified) | -13.85 |
| O=C(O)c1ccc(S(=O)(=O)Nc2cnn(CC(F)(F)F)c2)cc1 | 41.5 |
| COc1cccc(-c2cccc(N3CCC(N[C@@H]4CCOC4)CC3)c2)c1 | 39.62 |
| Cc1nn(C)c2c(=O)n(CC(=O)NCCC(C)C)ccc12 | 2.416 |
| Cc1noc(NC(=O)c2ccc(C)c(F)c2)n1 | 108.6 |
| Cc1nn(C)cc1CN1CCN(CC2(c3ccccc3)CC2)CC1 | 18.35 |
| Cc1cnc(C(=O)N2CCC3(CCN3Cc3ccc(F)cc3)C2)cn1.O=C(O)C(F)(F)F (stereo unspecified) | -0.7224 |
| COCCOCCCNC(=O)c1cc(Cl)cc2cccnc12 | 14.25 |
| Cn1ccnc1CN1CCCC(Cc2ccnc3ccncc23)CC1.O=CO (stereo unspecified) | 25.28 |
| c1cnc(N2CCC(c3csc(Nc4cnccn4)n3)CC2)nc1 | 78.58 |
| O=C(Cc1nc(-c2ccncc2)n[nH]1)N1CCOCC1 | -3.393 |
| NC(=O)C1CCN(C(=O)NC2CCN(CC3CCCC3)C2)CC1 (stereo unspecified) | 21.86 |
| CCOc1ncccc1CNS(=O)(=O)c1ccc2c(c1)CCC2 | 13.09 |
| CC(O)CNC(=O)c1nc(Cc2c(Cl)cccc2Cl)no1 (stereo unspecified) | 19.28 |
| O=C(NC1CCCCC1)c1ccc(Oc2ccc3nncn3n2)cc1 | -7.341 |
| COc1ccc(C)cc1NC(=O)c1coc(C)n1 | 8.355 |
| Cc1cccnc1NC(=O)CC1(Cn2cnnn2)CCCCC1 | 1.711 |
| O=S(=O)(NCCNc1cc(-n2cccn2)ncn1)c1cccs1 | -21.67 |
| CN(C)c1ncc(-c2cc(C(=O)O)n(CC3CC3)c2)cn1 | 80.35 |

| Compound | Percent Effect [%] |
| --- | --- |
| Cc1ccc(CN2CCc3nnc(CN4CCCC4=O)n3CC2)s1.O=C(O)C(F)(F)F | 32.68 |
| O=S(=O)(c1cccnc1)N1CCC(OCCCc2ccccc2)C1 (stereo unspecified) | 55.63 |
| O=C(CSC1CCCC1)N1CCN(C(=O)C2CC2c2ccccc2)CC1 (stereo unspecified) | 57.68 |
| CCN(Cc1ccncc1)CC1(O)CCN(C(=O)c2cnn(C)c2)C1 (stereo unspecified) | -5.524 |
| CC(c1nccs1)N(C)S(=O)(=O)NCc1ccccc1 (stereo unspecified) | -14.93 |
| CO[C@H]1C[C@@H]2CN(C(=O)c3ccc(C)s3)C[C@@H]2C1 | 41.56 |
| CC(=O)Nc1nccn1Cc1ccccc1Cl | 15.67 |
| COc1ccc(-c2nnc(SC(C)C(=O)NC3CCCC3)[nH]2)c(OC)c1 (stereo unspecified) | -11.32 |
| O=C(Nc1cccn(Cc2ccc(F)cc2)c1=O)c1cnc[nH]1 | 15.84 |
| Cc1nnc(C(C)N2CCc3[nH]c4ccccc4c3C2)o1 (stereo unspecified) | 28.26 |
| CC(C)c1ccc(NS(=O)(=O)CC2=NC(=O)n3cccc3C2=O)cc1 | 59.8 |
| O=C(NC1CCCc2c1[nH]c1ccc(F)cc21)c1n[nH]c2c1CCC2 (stereo unspecified) | 5.755 |
| CCn1c(CN(C)Cc2cnc(C)s2)nc2c(F)cccc21 | 21.09 |
| CC(=O)N1CCC2(C1)c1ccccc1S(=O)(=O)N2Cc1ccccc1 (stereo unspecified) | -2.139 |
| O=C(NCC(F)(F)F)c1coc(COc2cccc(F)c2)n1 | 71.66 |
| O=c1[nH]c(CCN2CCCC(Cn3cncn3)C2)nc2ccccc12 (stereo unspecified) | 33.45 |
| CC(C)c1nc(CNc2ccc(N3CCC(CO)CC3)cn2)cs1 | 20.33 |
| Cc1cc(-c2ccnn2C)nc(C2CCCN(S(C)(=O)=O)C2)n1 (stereo unspecified) | 51.61 |
| O=C(COc1ccc2c(c1)CCC2)N1CCOCC1c1ncon1 (stereo unspecified) | 12.9 |
| O=C(N1CCCC(n2cncn2)C1)C1(c2cccc(F)c2)CCCC1 (stereo unspecified) | -7.361 |
| CC(C)C(Sc1nnnn1C1CC1)C(=O)NCc1ccccc1 (stereo unspecified) | -5.783 |
| COC(=O)COn1c(SC(C)C)nc2ccccc2c1=O | 75.74 |
| Cn1nc(COc2cccnc2)c2c1CCN(CC1CC1)C2.O=C(O)C(F)(F)F.O=C(O)C(F)(F)F | -1.302 |
| COc1cccc(NC(=O)Nc2ccc3c(c2)CC(=O)N3)c1 | -2.338 |
| COc1ccc(NC(=O)c2nc(C)sc2C(C)C)cn1 | 41.95 |
| Cc1cc(O)cc(C2CCCN2C(=O)c2ccn(C)n2)n1 (stereo unspecified) | -43.03 |

| Compound | Percent Effect [%] |
| --- | --- |
| COc1cc(NCc2ccc(Cl)cc2)c(-c2nn[nH]n2)cc1OC | 107.2 |
| O=C1CC(c2ccsc2)c2sc(C(=O)O)c(-c3ccc(F)cc3)c2N1 (stereo unspecified) | 105.2 |
| Cc1ccc(CN2CCOC3(CCCN(c4cccc(F)c4)C3)C2)o1.O=C(O)C(F)(F)F.O=C(O)C(F)(F)F (stereo unspecified) | 65.05 |
| Cc1cc(-c2cnc(N3CCC(O)CC3)nc2-c2cccnc2C)on1 | -33.62 |
| COC(=O)Cn1c(=O)nc2n1C(=O)N(c1ccc(F)cc1)C2 | 8.177 |
| CN1CCO[C@H]2CN(C(=O)c3ccoc3)C[C@H]21.O=C(O)C(F)(F)F | 6.414 |
| CC(NCCn1c(=O)oc2ccccc21)c1ccccn1 (stereo unspecified) | 11.05 |
| CCN1CC(C(=O)N(C)Cc2cc3cc(F)ccc3[nH]2)CC1=O (stereo unspecified) | 42.66 |
| C=C(C)CNc1nc(CS(=O)(=O)c2ccccc2)cs1 | 8.279 |
| Cc1nnc(SCC(=O)c2cc3c(cc2Cl)NC(=O)C3)o1 | 14.6 |
| Cn1ncc2c(N3CCN(CCO)CC3)nc(C3CCCC3)nc21 | 32.14 |
| Cc1ccc(CN2CCCC2(C(N)=O)c2cnccn2)c(C)c1 (stereo unspecified) | -1.756 |
| CCn1cc(CN2CCCN(C(=O)CCc3ccccc3)CC2)cn1 | -0.8409 |
| CC(C)NC(=O)Cc1cnc(-n2cccc2)s1 | 43.3 |
| CC(C)n1nccc1CN1Cc2nccn2CC1c1ccccc1 (stereo unspecified) | 55.64 |
| COC(=O)c1ccc(NCc2csc(C)n2)cc1Cl | 15.32 |
| COc1cc(CNc2ccc(Cl)cc2)ccc1OCC(=O)O | -3.069 |
| CCC(NC(=O)c1nn(C)cc1C(=O)O)c1ccc(C)cc1 (stereo unspecified) | 2.527 |
| O=S(=O)(Nc1cnc(N2CCOCC2)nc1)c1ccc(Cl)cc1 | -17.06 |
| Cc1cc(-c2ccc(=O)n(CCNC(=O)C3CCCCC3)n2)c(C)o1 | 6.455 |
| CCCc1nc(N[C@H]2COC[C@@H]2N2CCCCC2)c2cnn(C)c2n1 | 6.118 |
| COC(=O)[C@@H]1Cc2c[nH]c3cccc(c23)[C@H](CC(C)C)N1 | 105.3 |
| Cc1noc(C2(C)CCN(C(=O)C(C)C)CC2)n1 | -18.49 |
| Cc1cnc(NS(=O)(=O)c2ccccc2)s1 | 18.01 |
| CN(Cc1cccnc1)c1nc(-c2ccccn2)nc2c1CCNCC2 | 31.77 |
| Cc1cnn(CC2CN(CC(=O)N(C)Cc3cnn(C)c3)CCO2)c1 (stereo unspecified) | -28.01 |

| Compound | Percent Effect [%] |
| --- | --- |
| CCN(CC)C(=O)c1ccc(NC(=O)CNc2ccc(Br)cc2F)cc1 | -14.15 |
| Cc1cc(NCCCNc2cccnc2)n2nc(C)c(C)c2n1 | 31.25 |
| O=C(NCC(O)c1ccoc1)Nc1cccs1 (stereo unspecified) | 104.6 |
| O=c1c2ccccc2nc2n1C(CSc1ccc(Br)cc1)CN2 (stereo unspecified) | 19.98 |
| Cn1cc(CN2CCC(c3ccncc3)CC2)cn1 | 9.056 |
| O=C(c1cc2cccc(F)c2[nH]1)N1C[C@@H](O)[C@H](N2CCCC2)C1 | 36.56 |
| CC(C)COCCC(=O)Nc1ccc2oc(=O)n(CCN(C)C)c2c1 | -58.21 |
| Cc1nc(CNCC2CCCN2c2cccnn2)oc1C (stereo unspecified) | 5.973 |
| Cc1ccc(S(=O)(=O)Nc2ccc(-n3cccc3C(=O)O)c(C)c2)cc1 | 24.84 |
| Cc1noc(C)c1CN(C)Cc1csc(-c2ccc(F)cc2)n1 | 39.26 |
| Cc1ccc(-n2cnnn2)cc1NCC(=O)Nc1ccccc1Cl | 6.921 |
| CC(C)CN1Cc2cccc(NC(=O)Cc3ccon3)c2C1 | 8.389 |
| Cc1ccc(CN2CCN(c3ccc(F)cn3)CC2=O)cc1C | 39.83 |
| CC(=O)Nc1ccc(Oc2ccc3c(c2)OCO3)nc1 | 12.25 |
| CS(=O)(=O)N1CCCCCC1c1cc(-c2ccc(F)cc2)no1 (stereo unspecified) | 7 |
| Cc1cccc(NC2CCN(C(=O)Nc3cc(C)on3)CC2)n1 | -41.3 |
| COc1cc(CCC(=O)N2CCC(c3cc4nccnc4[nH]3)CC2)on1 | 16.88 |
| Cc1nc(N2CCCOC(Cn3cccn3)C2)c2sccc2n1 (stereo unspecified) | 26.84 |
| CC1Cn2c(nc3c2c(=O)[nH]c(=O)n3C)O1 (stereo unspecified) | -12.37 |
| CC(C)C(=O)N1CCC(c2c(C(N)=O)sc3ccccc23)C1 (stereo unspecified) | -20.56 |
| Cc1nc2c(c(NCc3nc4ccccc4s3)n1)CCNCC2 | 90.34 |
| COc1ccc(CNC(=O)CNc2cc3c(cc2Cl)OCCCO3)cc1 | 53.68 |
| COc1ccc(C(C)NCCc2ccc(NC(C)=O)cc2)cc1F (stereo unspecified) | -10.02 |
